# The list is not random: actives were taken first. Their share in the collection is about 14%.
# Pf growth 96h: Primary qHTS for delayed death inhibitors of the malarial parasite plastid, 96 hour incubation | 320,000 compounds, 6.9% hits | P. falciparum luciferase reporter growth, 96 h | Potency, µM (doses to about 28.7 µM), for inactives: top-dose activity change, negative = inhibition, actives largely listed as inhibitors; also: potency is read from the fitted curve at half-maximal effect
#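 Cell-based qHTS: luciferase-tagged P. falciparum in erythrocytes (2% hematocrit, 0.05% parasitemia final) incubated with compounds for 96 hours, 37 C, 5% CO2; luciferase detection reagent then added and luminescence measured.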
# HCMV antiviral: qHTS Assay for inhibitors of the human cytomegalovirus (HCMV) | HFF cells, HCMV-luciferase reporter, 72 h; stronger effect = lower value | activity change, negative = inhibition, % at 57.5 µM | 410,000 compounds, 4.5% hits | AID 1259415, 2018; in the data active = activity change below about -60%; inconclusive = no clear call, values can overlap the other calls; inactive = above about -39%
#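 Steps: HFFs plated, 16 h 37C; compounds added; HCMV-luciferase added to MOI 1 PFU/cell; 72 h 37C; OneGlo reagent, 5 min room temperature; luminescence read, normalized to controls.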
# FBPA Giardia inh: qHTS Assay for Inhibitors of Fructose-1,6-bisphosphate Aldolase from Giardia Lamblia | A8B2U2 | 290,000 compounds, 0.71% hits | Potency, µM (series often up to 59.6 µM), for the others: at the highest dose activity, negative = inhibition, usual class: inhibitors | purified Giardia FBPA; also: potency is read from the fitted curve at half-maximal effect; nearly all actives have a fitted effect of over 55% in size
# Target sequence (A8B2U2 whole entry, looked up): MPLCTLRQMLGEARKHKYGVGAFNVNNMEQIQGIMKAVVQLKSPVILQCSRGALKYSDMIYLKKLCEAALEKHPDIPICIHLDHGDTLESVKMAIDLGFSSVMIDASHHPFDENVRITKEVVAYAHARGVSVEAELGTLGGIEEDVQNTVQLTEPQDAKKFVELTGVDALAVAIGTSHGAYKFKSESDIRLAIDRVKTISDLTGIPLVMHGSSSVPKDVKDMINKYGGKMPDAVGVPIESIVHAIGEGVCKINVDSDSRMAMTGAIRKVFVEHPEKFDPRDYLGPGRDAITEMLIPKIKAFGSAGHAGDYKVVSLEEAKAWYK
#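 40 nM FBPA preincubated 10 min at RT with compound (up to 57.5 uM final), then substrate plus GAPDH/TPI/NAD/arsenate coupling and diaphorase/resazurin added. Fluorescence read after 20 min at RT, 525/598 nm.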
# Pf growth 48h: Primary qHTS for delayed death inhibitors of the malarial parasite plastid, 48 hour incubation; AID 504832, 2011; P. falciparum luciferase growth in erythrocytes, 48 h; Potency, µM (top dose mostly 28.7 µM), for the others: at the top dose activity change, negative = inhibition, usual class: inhibitors; 310,000 compounds, 5.9% hits; also: potency is read from the fitted curve at half-maximal effect
#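 Read-out is firefly luciferase luminescence from an integrated reporter in P. falciparum, so falling signal marks reduced parasite growth. Infected erythrocytes were at 2% hematocrit and 0.1% parasitemia (final) in Albumax-supplemented RPMI 1640.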
# Sm TGR block: qHTS Assay for the Inhibitors of Schistosoma Mansoni Peroxiredoxins; purified TGR, DTNB reduction, TNB absorbance 405 nm; Potency, µM (titrated, usually from 114 µM), without a hit: top-dose activity change, negative = inhibition, usual class: inhibitors; 360,000 compounds, 3% hits; Schistosoma mansoni thioredoxin glutathione reductase (TGR), Q962Y6; AID 485364, 2010; also: potency is read from the fitted curve at half-maximal effect; nearly all actives have a fitted effect of over 60% in size
#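 Kinetic colorimetric format: TGR-catalysed, NADPH-driven DTNB reduction monitored via TNB absorbance. Enzyme dispensed at 20 nM; compound exposure 15 min at room temperature before reaction start.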
# An asterisk follows results filed as active; ? = inconclusive; · = not tested or not shown; + = active, no number; [ ] = dose if it differs, or a comment. Unless noted, calls follow the shape of the dose curve; as a rule, active = well fitted curve in the direction sought with a large enough effect; inconclusive = small, poorly fitted or top-dose-only effect, or another doubt; inactive = no such curve, though single readings can be large; an effect the other way counts as inactive or inconclusive. % is scaled to controls: 0 for no effect and ±100 for the full control effect.
SMILES,Pf growth 96h,HCMV antiviral,FBPA Giardia inh,Pf growth 48h,Sm TGR block
O=C(Nc1ccc(Nc2ccccc2)cc1)c1ccco1,·,-63.7*,-6.9%,?,-7.3%
CC(=O)c1ccc(C(C)(C)c2ccc(C(C)=O)s2)s1,11.7µM*,-8.4,0.8%,?,-6.3%
COC(=O)c1c(C)n(-c2ccc(C)cc2)c2ccc(O)cc12,4.15µM*,-35.8,-10.2%,·,-9.4%
CC(=O)N1CCN(CC(=O)Nc2ccc(Cl)c(S(=O)(=O)N(C)C)c2)CC1,-22.4%,?,0.9%,-10.4%,-8.3%
c1ccc(CCn2nnnc2C(c2cccnc2)N2CCOCC2)cc1 (centres undefined),2.62µM*,56.6,0.1%,-13.6%,7.7%
CC(=N)C1=C(O)CC(c2ccccc2)CC1=O (centres undefined),8.1%,-99.5*,20.3%,19.8%,6.6%
CCC(C)(C)NC(=O)C(c1cccn1C)N(C(=O)Cn1nnc2ccccc21)c1ccc(F)cc1 (centres undefined),?,-16.6,1.6%,?,-0.3%
CCCCN(CC)C(=O)CCCn1c(=O)c2cccn2c2ccccc21,·,?,·,·,-3.4%
O=c1cc(-c2ccc(O)cc2)oc2cc(OC3OC(CO)C(O)C(O)C3O)c(C3OC(CO)C(O)C(O)C3O)c(O)c12 (centres undefined),·,·,1.4%,·,·
Cc1ccc(S(=O)(=O)c2nnn3c2nc(NC(C)c2ccccc2)c2sccc23)cc1 (centres undefined),·,-70.8*,·,·,0.0%
O=[N+]([O-])c1ccc(NCc2ccccc2N2CCC(CO)CC2)nc1,-12.4%,41.2,-1.5%,0.5%[0.00184 µM],8.8%
COc1ccccc1N(Cc1ccccc1)S(=O)(=O)c1cccc(C(=O)Nc2ccc(C)cn2)c1,1.85µM*,-24.2,·,4.15µM*,10.5%
CC(C)(C)OC(=O)N1CCC(c2c(C(=O)NCc3ccc4c(c3)OCO4)cnn2-c2ccc(F)cc2F)CC1,·,0.0,·,·,-0.5%
O=C(NCCc1c[nH]c2ccccc12)C(=O)NCC1OCCCN1S(=O)(=O)c1cc(F)ccc1F (centres undefined),3.29µM*,?,-1.3%,13.1µM*,-1.5%
O=C(CN1CCOCC1)Nc1cc(C(F)(F)F)ccc1Cl,11.7µM*,-66.1*,6.8%,?,-3.1%
COc1ccc(OC)c(N(CC(=O)NCCSCc2ccc(C)cc2)S(C)(=O)=O)c1,-21.7%,-34.9,11.7%,-8.8%,-14.9%
COc1cc(C#Cc2c(-c3cncn3C)n(C)c3ccc(-c4ccc5[nH]ccc5c4)cc23)cc(OC)c1,0.828µM*,22.9,·,1.47µM*,0.1%
CC(C)Cn1c(CN2CCN(C)C(CCO)C2)nc2ccccc21 (centres undefined),9.28µM*,17.1,-14.8%,-2.1%,-30.8%
COc1ccc(N2C(=O)CSC23C(=O)N(CC(=O)Nc2ccccc2F)c2ccccc23)cc1 (centres undefined),·,-10.6,·,·,10.1%
COc1ccccc1N1CCN(C(=O)c2cc3c(=O)n(Cc4ccco4)ccc3nc2C)CC1,·,-27.5,·,·,14.1µM*
CCn1cc(C(=O)O)c(=O)c2cc(F)c(N3CCNCC3)nc21,1.44µM*,91.7,-2.8%,3.61µM*,·
CCOc1cc(/C=N/NC(=O)CN2CCOCC2)ccc1OCc1ccccc1,?,-28.8,0.0%,?,-7.3%
Cc1ccc(-n2nc3c(=O)n(CCCC(=O)N4CCC(C)CC4)nc(C)c3c2C)cc1,-0.5%,?,3.5%,?,-0.3%
COc1ccc(/C=N/NC(=O)c2nnn(-c3nonc3N)c2-c2cccc(OC)c2)cc1,-3.7%,-32.6,10.6%,?,-4.1%
CC(=O)c1ccc(Oc2ccc(C(C)=O)cc2)cc1,?,94.9,0.3%,135.2%,6.2%
SMILES,Pf growth 96h,HCMV antiviral,FBPA Giardia inh,Pf growth 48h,Sm TGR block
CC(=O)OC[C@@H]1O[C@@H](O/N=C2/C[C@@H](O)[C@@H](O)[C@@H]3[C@@H]4C(=O)N(C[C@@H]5CCCO5)C(=O)[C@H]4CC[C@@H]23)[C@H](OC(C)=O)[C@H](OC(C)=O)[C@@H]1OC(C)=O,·,·,-0.4%[12.9 µM],·,·
COc1cc(/C=C2\C(=N)N3N=C(S(C)(=O)=O)SC3=NC2=O)ccc1OCCOc1ccccc1C,?,102.5,10.0%,10.4µM*,2.9%
Cc1cccc(NC(=O)c2c(NC(=O)c3ccccc3)sc3c2CCCC3)c1,·,-26.3,·,·,-9.1%
CCc1cccc(-n2c(=O)c3cccnc3n2CC(=O)Nc2c(C)cc(C)cc2C)c1,·,6.3,·,·,-1.2%
O=S1(=O)C=C(Sc2nc3ccccc3s2)c2ccccc21,·,·,1.0%,8.28µM*,2.24µM*
COc1ccccc1NCC(=O)N/N=C/c1c(O)ccc2ccccc12,0.0%,-94.8*,-17.6%,?,-33.8%
COc1cccc(CNC(=O)C2Cc3cc(S(=O)(=O)N4CCCC4)ccc3N2C(C)=O)c1OC (centres undefined),14.7µM*,?,·,-9.2%,-9.8%
O=C(CCS(=O)(=O)c1ccccc1)Nc1ccc2c(c1)OCO2,?,87.7,-0.2%,77.9%,20µM*
CCc1nnc(NS(=O)(=O)c2ccc(NC(=O)c3ccccc3OC)cc2)s1,3.2%,+,-5.3%,-0.8%,7.7%
Cc1ccc(NC(=O)Cn2c(=O)n(CCCCC(=O)NCCc3ccccc3)c(=O)c3ccccc32)cc1,·,7.8,·,·,0.8%
CC(C)c1ccccc1NC(=O)Nc1nnc([C@H]2C[C@H](O)[C@@H](CO)O2)s1,·,-14.5,·,·,·
COc1ccccc1N(C)S(=O)(=O)c1ccc(C)c(C(=O)NCc2ccccn2)c1,?,-0.1,·,10.4µM*,4.2%
CC1=C(C(=O)OCCN(Cc2ccccc2)c2ccccc2)C(c2cccc([N+](=O)[O-])c2)C(P2(=O)OCC(C)(C)CO2)=C(C)N1 (centres undefined),·,-20.1,·,·,·
O=C(Nc1ccccc1N1CCN(C(=O)c2ccccc2)CC1)c1ccc([N+](=O)[O-])o1,9.0%,?,3.4%,?,-28.5%
COc1ccc(C(=O)O)cc1S(=O)(=O)Nc1cccc(C(F)(F)F)c1,6.4%,-16.4,-1.9%,34.7%,4.0%
CCO[C@H]1OC(C(N)=O)=C[C@@H](c2csc3ccccc23)[C@@H]1CCCO,15.9%,32.7,0.7%,1.5%,-14.3%
O=C(Nc1cccc2nsnc12)c1ccc(-c2cccc(Cl)c2)o1,15.4%,-8.6,?,18.6%,6.31µM*
NC(=O)C1CCN(c2oc(-c3ccccc3)nc2S(=O)(=O)c2ccc(Br)cc2)CC1,?,20.5,·,?,?
